From publication PMC11006913
Residue numbers refer to the chain shown, from its start.

These sequences were tested against T1, NKX2-4 (Homo sapiens, UniProt Q9H2Z4 175-261, P217L) (assay: PBM; 200 nM protein, PBS). Conditions: dsDNA, one strand shown.
T1 sequence: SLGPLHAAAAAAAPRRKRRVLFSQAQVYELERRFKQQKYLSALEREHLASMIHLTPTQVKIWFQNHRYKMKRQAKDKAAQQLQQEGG
In the case of CCTCTTGA, the binding signal is reported as 12.7 upbm affinity estimate (log intensity, higher = more binding, comparable within an allelic series). With CCTCTTAA the binding signal was 12.4 upbm affinity estimate (log intensity, higher = more binding, comparable within an allelic series). With AAGTGGTC the binding signal was 12.4 upbm affinity estimate (log intensity, higher = more binding, comparable within an allelic series). For TCAAGTGA, the binding signal was 12.5 upbm affinity estimate (log intensity, higher = more binding, comparable within an allelic series). For CTCAAGTA, the binding signal was 12.7 upbm affinity estimate (log intensity, higher = more binding, comparable within an allelic series). With ACTTGAGA the binding signal was 12.6 upbm affinity estimate (log intensity, higher = more binding, comparable within an allelic series). In the case of CACTTGAA, the binding signal is reported as 12.8 upbm affinity estimate (log intensity, higher = more binding, comparable within an allelic series). With TACCGGTA the binding signal was 9.99 upbm affinity estimate (log intensity, higher = more binding, comparable within an allelic series). In the case of ATCGGTGG, the binding signal is reported as 9.32 upbm affinity estimate (log intensity, higher = more binding, comparable within an allelic series). With CTCTTAAG the binding signal was 12.5 upbm affinity estimate (log intensity, higher = more binding, comparable within an allelic series). For ACACTTGA, the binding signal was 12.7 upbm affinity estimate (log intensity, higher = more binding, comparable within an allelic series). In the case of CGTGCGGC, the binding signal is reported as 9.48 upbm affinity estimate (log intensity, higher = more binding, comparable within an allelic series). With AGTACTTG the binding signal was 12.5 upbm affinity estimate (log intensity, higher = more binding, comparable within an allelic series). ACACTTCA was tested, and the binding signal was 12.6 upbm affinity estimate (log intensity, higher = more binding, comparable within an allelic series). With ACGGCCTG the binding signal was 9.73 upbm affinity estimate (log intensity, higher = more binding, comparable within an allelic series). With GTACTTCA the binding signal was 12.7 upbm affinity estimate (log intensity, higher = more binding, comparable within an allelic series). For AGTCCGGG, the binding signal was 9.61 upbm affinity estimate (log intensity, higher = more binding, comparable within an allelic series). For AAGTGGAC, the binding signal was 12.4 upbm affinity estimate (log intensity, higher = more binding, comparable within an allelic series). With AAGTGCCC the binding signal was 12.5 upbm affinity estimate (log intensity, higher = more binding, comparable within an allelic series). For CCACTCGA, the binding signal was 12.6 upbm affinity estimate (log intensity, higher = more binding, comparable within an allelic series). In the case of TACTTGAA, the binding signal is reported as 12.7 upbm affinity estimate (log intensity, higher = more binding, comparable within an allelic series). With CACTTCAA the binding signal was 12.6 upbm affinity estimate (log intensity, higher = more binding, comparable within an allelic series). For TAAGTGTA, the binding signal was 12.4 upbm affinity estimate (log intensity, higher = more binding, comparable within an allelic series). For CAAGTACC, the binding signal was 12.4 upbm affinity estimate (log intensity, higher = more binding, comparable within an allelic series). CGGTGCAG was tested, and the binding signal was 9.49 upbm affinity estimate (log intensity, higher = more binding, comparable within an allelic series). For CACTCGAA, the binding signal was 12.5 upbm affinity estimate (log intensity, higher = more binding, comparable within an allelic series). In the case of CACTTCAG, the binding signal is reported as 12.6 upbm affinity estimate (log intensity, higher = more binding, comparable within an allelic series). With GTCAAGTA the binding signal was 12.5 upbm affinity estimate (log intensity, higher = more binding, comparable within an allelic series).

These sequences were tested against T2, VENTX (Homo sapiens, UniProt O95231 78-163, R121Q) (assay: PBM; 200 nM protein, PBS). Conditions: dsDNA, one strand shown.
T2 sequence: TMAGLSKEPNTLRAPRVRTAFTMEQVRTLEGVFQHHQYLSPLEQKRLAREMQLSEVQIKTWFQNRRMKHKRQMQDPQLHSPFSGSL
ATAATGGG was tested, and the binding signal was 11.4 upbm affinity estimate (log intensity, higher = more binding, comparable within an allelic series). In the case of CCGACCTC, the binding signal is reported as 7.98 upbm affinity estimate (log intensity, higher = more binding, comparable within an allelic series). CTGGCCAG was tested, and the binding signal was 8.26 upbm affinity estimate (log intensity, higher = more binding, comparable within an allelic series). CGGTCGGC was tested, and the binding signal was 8.16 upbm affinity estimate (log intensity, higher = more binding, comparable within an allelic series). With CCGACGCC the binding signal was 8.14 upbm affinity estimate (log intensity, higher = more binding, comparable within an allelic series). CACGGGCC was tested, and the binding signal was 7.96 upbm affinity estimate (log intensity, higher = more binding, comparable within an allelic series). In the case of CCGGTGGC, the binding signal is reported as 7.92 upbm affinity estimate (log intensity, higher = more binding, comparable within an allelic series). For CCTGGGCC, the binding signal was 7.97 upbm affinity estimate (log intensity, higher = more binding, comparable within an allelic series). For GCGACGCC, the binding signal was 8.02 upbm affinity estimate (log intensity, higher = more binding, comparable within an allelic series).

The sequences below were run against HOXB9 (Homo sapiens, UniProt P17482 171-250, T197M) (assay: PBM; 200 nM protein, PBS). Conditions: dsDNA, one strand shown.
HOXB9, sequence (P17482 171-250 T197M): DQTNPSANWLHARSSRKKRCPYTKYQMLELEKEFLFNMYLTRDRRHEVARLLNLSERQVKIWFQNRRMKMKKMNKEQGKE
With CATGCGCC the binding signal was 8.7 upbm affinity estimate (log intensity, higher = more binding, comparable within an allelic series). In the case of CGTGCACG, the binding signal is reported as 8.83 upbm affinity estimate (log intensity, higher = more binding, comparable within an allelic series). In the case of CCAGCCAG, the binding signal is reported as 8.47 upbm affinity estimate (log intensity, higher = more binding, comparable within an allelic series).

These sequences were tested against T3, VENTX (Homo sapiens, UniProt O95231 78-163) (assay: PBM; 200 nM protein, PBS). Conditions: dsDNA, one strand shown.
T3 sequence: T2 sequence with Q44R
ATAATGGG was tested, and the binding signal was 12.4 upbm affinity estimate (log intensity, higher = more binding, comparable within an allelic series). In the case of CCGACCTC, the binding signal is reported as 7.99 upbm affinity estimate (log intensity, higher = more binding, comparable within an allelic series). For CTGGCCAG, the binding signal was 8.37 upbm affinity estimate (log intensity, higher = more binding, comparable within an allelic series). In the case of CGGTCGGC, the binding signal is reported as 8.35 upbm affinity estimate (log intensity, higher = more binding, comparable within an allelic series). For CCGACGCC, the binding signal was 8.37 upbm affinity estimate (log intensity, higher = more binding, comparable within an allelic series). CACGGGCC was tested, and the binding signal was 8.01 upbm affinity estimate (log intensity, higher = more binding, comparable within an allelic series). For CCGGTGGC, the binding signal was 8.15 upbm affinity estimate (log intensity, higher = more binding, comparable within an allelic series). CCTGGGCC was tested, and the binding signal was 8.01 upbm affinity estimate (log intensity, higher = more binding, comparable within an allelic series). GCGACGCC was tested, and the binding signal was 8.21 upbm affinity estimate (log intensity, higher = more binding, comparable within an allelic series).

What follows are sequences tested against T4, NKX2-4 (Homo sapiens, UniProt Q9H2Z4 175-261, T231S) (assay: PBM; 200 nM protein, PBS). Conditions: dsDNA, one strand shown.
T4 sequence: T1 sequence with L43P, T57S
In the case of CCTCTTGA, the binding signal is reported as 13 upbm affinity estimate (log intensity, higher = more binding, comparable within an allelic series). In the case of CCTCTTAA, the binding signal is reported as 12.7 upbm affinity estimate (log intensity, higher = more binding, comparable within an allelic series). For AAGTGGTC, the binding signal was 12.8 upbm affinity estimate (log intensity, higher = more binding, comparable within an allelic series). For TCAAGTGA, the binding signal was 13 upbm affinity estimate (log intensity, higher = more binding, comparable within an allelic series). For CTCAAGTA, the binding signal was 13.1 upbm affinity estimate (log intensity, higher = more binding, comparable within an allelic series). With ACTTGAGA the binding signal was 12.9 upbm affinity estimate (log intensity, higher = more binding, comparable within an allelic series). CACTTGAA was tested, and the binding signal was 13.3 upbm affinity estimate (log intensity, higher = more binding, comparable within an allelic series). In the case of TACCGGTA, the binding signal is reported as 10.1 upbm affinity estimate (log intensity, higher = more binding, comparable within an allelic series). For ATCGGTGG, the binding signal was 9.63 upbm affinity estimate (log intensity, higher = more binding, comparable within an allelic series). In the case of CTCTTAAG, the binding signal is reported as 12.7 upbm affinity estimate (log intensity, higher = more binding, comparable within an allelic series). For ACACTTGA, the binding signal was 13.2 upbm affinity estimate (log intensity, higher = more binding, comparable within an allelic series). With CGTGCGGC the binding signal was 9.35 upbm affinity estimate (log intensity, higher = more binding, comparable within an allelic series). In the case of AGTACTTG, the binding signal is reported as 12.9 upbm affinity estimate (log intensity, higher = more binding, comparable within an allelic series). In the case of ACACTTCA, the binding signal is reported as 13 upbm affinity estimate (log intensity, higher = more binding, comparable within an allelic series). For ACGGCCTG, the binding signal was 9.59 upbm affinity estimate (log intensity, higher = more binding, comparable within an allelic series). For GTACTTCA, the binding signal was 13.1 upbm affinity estimate (log intensity, higher = more binding, comparable within an allelic series). In the case of AGTCCGGG, the binding signal is reported as 9.48 upbm affinity estimate (log intensity, higher = more binding, comparable within an allelic series). In the case of AAGTGGAC, the binding signal is reported as 12.9 upbm affinity estimate (log intensity, higher = more binding, comparable within an allelic series). With AAGTGCCC the binding signal was 12.8 upbm affinity estimate (log intensity, higher = more binding, comparable within an allelic series). For CCACTCGA, the binding signal was 13.1 upbm affinity estimate (log intensity, higher = more binding, comparable within an allelic series). With TACTTGAA the binding signal was 13.2 upbm affinity estimate (log intensity, higher = more binding, comparable within an allelic series). With CACTTCAA the binding signal was 13 upbm affinity estimate (log intensity, higher = more binding, comparable within an allelic series). TAAGTGTA was tested, and the binding signal was 12.8 upbm affinity estimate (log intensity, higher = more binding, comparable within an allelic series). CAAGTACC was tested, and the binding signal was 12.8 upbm affinity estimate (log intensity, higher = more binding, comparable within an allelic series). With CGGTGCAG the binding signal was 9.46 upbm affinity estimate (log intensity, higher = more binding, comparable within an allelic series). In the case of CACTCGAA, the binding signal is reported as 13 upbm affinity estimate (log intensity, higher = more binding, comparable within an allelic series). With CACTTCAG the binding signal was 12.9 upbm affinity estimate (log intensity, higher = more binding, comparable within an allelic series). GTCAAGTA was tested, and the binding signal was 12.8 upbm affinity estimate (log intensity, higher = more binding, comparable within an allelic series).

What follows are sequences tested against T5, VENTX (Homo sapiens, UniProt O95231 78-163, Y115F) (assay: PBM; 200 nM protein, PBS). Conditions: dsDNA, one strand shown.
T5 sequence: T2 sequence with Y38F, Q44R
For ATAATGGG, the binding signal was 11.4 upbm affinity estimate (log intensity, higher = more binding, comparable within an allelic series). In the case of CCGACCTC, the binding signal is reported as 8.1 upbm affinity estimate (log intensity, higher = more binding, comparable within an allelic series). In the case of CTGGCCAG, the binding signal is reported as 8.37 upbm affinity estimate (log intensity, higher = more binding, comparable within an allelic series). CGGTCGGC was tested, and the binding signal was 8.29 upbm affinity estimate (log intensity, higher = more binding, comparable within an allelic series). CCGACGCC was tested, and the binding signal was 8.23 upbm affinity estimate (log intensity, higher = more binding, comparable within an allelic series). With CACGGGCC the binding signal was 7.92 upbm affinity estimate (log intensity, higher = more binding, comparable within an allelic series). For CCGGTGGC, the binding signal was 8 upbm affinity estimate (log intensity, higher = more binding, comparable within an allelic series). In the case of CCTGGGCC, the binding signal is reported as 7.99 upbm affinity estimate (log intensity, higher = more binding, comparable within an allelic series). In the case of GCGACGCC, the binding signal is reported as 8.16 upbm affinity estimate (log intensity, higher = more binding, comparable within an allelic series).

The sequences below were run against T6, NKX2-4 (Homo sapiens, UniProt Q9H2Z4 175-261) (assay: PBM; 200 nM protein, PBS). Conditions: dsDNA, one strand shown.
T6 sequence: T1 sequence with L43P
For CCTCTTGA, the binding signal was 12.5 upbm affinity estimate (log intensity, higher = more binding, comparable within an allelic series). For CCTCTTAA, the binding signal was 12.3 upbm affinity estimate (log intensity, higher = more binding, comparable within an allelic series). In the case of TCAAGTGA, the binding signal is reported as 12.4 upbm affinity estimate (log intensity, higher = more binding, comparable within an allelic series). With CTCAAGTA the binding signal was 12.6 upbm affinity estimate (log intensity, higher = more binding, comparable within an allelic series). With ACTTGAGA the binding signal was 12.4 upbm affinity estimate (log intensity, higher = more binding, comparable within an allelic series). CACTTGAA was tested, and the binding signal was 12.7 upbm affinity estimate (log intensity, higher = more binding, comparable within an allelic series).
